Experimental data: PubChem BioAssay AID504462 (Sanford-Burnham Center for Chemical Genomics, 2011)
Screen size: about 340,000 compounds; about 1,700 (0.5%) were called active. Cut-off read from the data, not from the text of the source: active = inhibition above about 40%; inactive = the rest. This excerpt belongs to a sample that is enriched for actives.

The molecules below were run against Cysteine protease ATG4B (Homo sapiens) (UniProt Q9Y4P1) (assay: blockers of ATG4B cysteine protease activity – biochemical, fluorescence, uHTS, primary screen (AID 504462)). Conditions: ATG4B cleavage of LC3-PLA2, NBD-HPC fluorescence, 1 h; at 8.33 µM; hits give high values.
Cysteine protease ATG4B (Homo sapiens), sequence (Q9Y4P1 whole entry, looked up): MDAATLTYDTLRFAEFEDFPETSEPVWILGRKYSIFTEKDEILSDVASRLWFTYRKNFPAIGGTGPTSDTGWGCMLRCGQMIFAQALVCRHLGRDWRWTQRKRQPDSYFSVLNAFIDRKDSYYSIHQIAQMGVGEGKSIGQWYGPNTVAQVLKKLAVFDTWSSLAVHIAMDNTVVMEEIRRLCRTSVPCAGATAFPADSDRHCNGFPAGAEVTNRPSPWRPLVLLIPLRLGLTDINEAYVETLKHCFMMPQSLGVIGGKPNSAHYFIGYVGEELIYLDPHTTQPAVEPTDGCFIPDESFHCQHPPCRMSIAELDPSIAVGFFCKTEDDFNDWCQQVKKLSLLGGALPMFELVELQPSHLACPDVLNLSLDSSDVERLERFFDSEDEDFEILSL

inhibition, active:
Clc1ccccc1CSc1nnc(-c2ccco2)c(-c2ccco2)n1 54.2%
CC1(OC(=O)C2CCCC2)C(=O)C=C2C=C(c3ccc(C#N)cc3)OC=C2C1=O (stereo not drawn) 45.7%
CCOC(=O)C(C)Sc1nc2ccccc2c(=O)n1CC1CCCCC1 (stereo not drawn) 41.4%
CC(C)(C)C1CCc2c(sc3nc(SCC(N)=O)nc(N)c23)C1 (stereo not drawn) 42.8%
CCc1cccc(C)c1N1C(=O)CN(Cc2ccccc2)C1=S 88.4%
NC(=O)Cc1ccc2sc(-c3ccccc3)nc2c1 71.4%
Cc1nc(SCC(=O)N2CCc3ccccc3C2)c2c(C)c(C)sc2n1 71.6%
Cc1c(NC(=S)NCc2ccc(F)cc2)cccc1[N+](=O)[O-] 77.1%
Cc1ncc(CC(=O)n2cc(C(=O)c3cc(Cl)ccc3O)cn2)s1 80%
Cc1nn(-c2ccccc2)c(C)c1/C=N/NC(=O)CSc1nc2ccccc2c(=O)n1-c1ccccc1 45.1%
O=C(N[C@@H](Cc1c[nH]c2ccccc12)C(=O)O)OCC1c2ccccc2-c2ccccc21 61.3%

inhibition, inactive:
Cc1ccc(C)c(NC(=O)C(c2ccccc2)N2CCN(CC(=O)NC3CC3)CC2)c1 (stereo not drawn) 8.15%
CC(Oc1ccc(F)cc1)C(=O)Nc1cc(S(=O)(=O)N2CCOCC2)ccc1N1CCN(C)CC1 (stereo not drawn) -5.35%
NC(=O)Cn1cc(/C=N\NS(=O)(=O)c2ccccc2)c2ccccc21 3.11%
O=C(c1cc(-c2cccc(O)c2)on1)N1CCc2ccccc2C1 35.8%
Cc1cnc(C(=O)N2CCCC(N3CCN(c4ccccc4F)CC3)C2)cn1 (stereo not drawn) 8.65%
O=C(CNC(=O)c1ccc(Br)o1)NCC1CCCO1 (stereo not drawn) -6.66%
Cc1ccc(CNC(=O)CCN2C(=O)[C@@H]3Cc4ccccc4CN3C2=O)cc1 2.31%
Cc1cc(NC(=O)CSc2nc(C(C)C)nc3sc4c(c23)CCC(C)C4)no1 (stereo not drawn) -8.31%
O=C(NCCS(=O)(=O)N1CCN(c2ccccc2F)CC1)c1ccc(Br)o1 -9.9%
O=C(COc1ccc(Br)cc1F)NCC1(N2CCCCC2)CCCCC1 1.03%
O=C(CCn1nnc2ccccc2c1=O)N[C@@H](Cc1c[nH]c2ccccc12)C(=O)O 0.19%
CCOC(=O)c1ccc(-n2c(CCC(=O)O)ccc2-c2ccccc2)cc1 9.28%
CSCCC(NS(=O)(=O)c1ccc2c(c1)oc(=O)n2C)C(=O)NCc1ccccc1 (stereo not drawn) -9.32%
CCN1C[C@@H]2[C@@H]3C(=O)N(Cc4ccccc4)C(=O)[C@@H]3[C@](C)(C1=O)N2C(=O)c1ccc(C(C)(C)C)cc1 -18.2%
CC(Sc1nnc(-c2ccccc2F)n1C1CC1)C(N)=O (stereo not drawn) -8.94%
O=S1(=O)CCC(NC(=S)SCc2ccccc2Br)C1 (stereo not drawn) -4.75%
O=C(N/N=C\C1CC=CCC1)c1ccc(Br)o1 (stereo not drawn) -3.72%
COc1ccc(NC(=O)CC2SC(N3CCCCC3)=NC2=O)cc1OC (stereo not drawn) -1.9%
CN(C(=O)c1cccc(NC(=O)Cc2ccc(NC(=O)C3CCN(C(=O)C4CCCCC4)CC3)cc2)c1)C1CCC1 -6.18%
Cc1cc(C)nc(SCc2ccccc2C#N)n1 4.39%
CCOC(=O)c1c(-c2ccccc2)oc2ccc(OCC(=O)NN)cc12 -2.49%
CCCCCCCC1(C)NC(=O)N(CC(=O)Nc2cc(C)on2)C1=O (stereo not drawn) -10.1%
Cc1c(N=Nc2ccc(N(C)C)cc2)c(=O)n(-c2ccccc2)n1C -2.28%
Nc1c(Cl)cc(-c2csc(N3CCCC3c3nc4cc(Cl)c(Cl)cc4n3CCOCCO)n2)cc1Cl (stereo not drawn) -22.9%
O=C(CCN1CCN(c2ccccc2)CC1)NNC(=S)Nc1ccccc1 -1.44%
COc1ccccc1C1=Nc2cccc3cccc(c23)N1 12.2%
CC1Cc2ccccc2N1C1=CC(=O)CC(C)(C)C1 (stereo not drawn) -2.3%
COC(=O)c1c(NC(=O)CN(c2ccc(C)c(C)c2)S(C)(=O)=O)sc2c1CCCC2 -3.55%
CCOc1ccccc1Nc1ccc(C(=O)O)cc1[N+](=O)[O-] -16.2%
C[C@H](CO)N1C[C@H](C)[C@@H](CN(C)S(=O)(=O)c2ccc(F)cc2)Oc2c(NC(=O)Nc3ccccc3)cccc2C1=O -16.4%
COc1ccc(C(=O)NC(C)Cn2nc(C)cc2C)cc1OC1CCN(C(C)=O)CC1 (stereo not drawn) 3.85%
Cc1cccc(C)c1OCC(=O)NC(Cc1c[nH]c2ccccc12)C(=O)O (stereo not drawn) 2.14%
O=C(Nc1ccc(F)c(Cl)c1)C1CCN(S(=O)(=O)c2cccnc2)CC1 -11.3%
Cc1ccc(N2CC(C(=O)NCCS(=O)(=O)N3CCN(c4ccccc4)CC3)CC2=O)cc1 (stereo not drawn) -5.93%
Cc1nc2ccccc2c(C)c1C(=O)c1ccc(F)cc1 -2.83%
COc1ccccc1S(=O)(=O)c1c(C)cc(C)[nH]c1=O -5.56%
Fc1ccccc1N=C1Nc2cccc3cccc1c23 -6.86%
CC1CCN(CC(=O)c2c[nH]c3ccccc23)CC1 -5.44%
CCOC(=O)c1c(-c2ccccc2)oc2cc(Br)c(O)cc12 -6.47%
O=C(CSc1ncnc2c1oc1ccccc12)NC1CCCC1 -1.46%
CC(=O)NC1(c2cccc(F)c2)CCN(CC(=O)NC(C)C)CC1 -3.58%
Cc1cccc(C=CC(=O)c2ccc(Cl)cc2)c1 -4.71%
COC(=O)c1ccc(CNC(=O)Cn2cc(C)c(=O)[nH]c2=O)cc1 -5.77%
COc1ccc(C)cc1N(C)C(=O)c1coc(=O)c2ccccc12 -10%
COc1ccc(/C=N/n2nnnc2N)cc1OC 4.77%
O=C(NCCCO)/C(=C\C=C\c1ccccc1)NC(=O)c1ccccc1Cl -7.32%
O=C(Nc1ccn(CCCNCc2ccc3[nH]ccc3c2)c(=O)n1)OCc1ccccc1 -8.68%
